For some assays here: Potency and affinity values are given separately. The source made the active and inactive calls. Unless noted, the rule behind the calls is not given here.
Legend:
[1] = antimalarial activity against Dd2 strain (AID 2302;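 active = growth inhibition above 50% at the single 2 µM test dose, taken to imply half-maximal potency below 2 µM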;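 note: 0% = DMSO untreated growth and 100% = chloroquine plus artemisinin killed control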); details: P. falciparum Dd2 in RBCs, LDH growth readout, 72 h; at 2 µM; active compounds read high
[2] = HepG2 cytotoxicity, primary screen, cytotoxicity control for P. falciparum antimalarial project, cell-based, ATP luminescence (AID 2303;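 active = inhibition above 50%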;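 note: 0% = DMSO wells and 100% = digitonin-killed cells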); details: HepG2 viability, 24-48 h, at 10 µM, active compounds read high
[3] = biological target: L-lactate dehydrogenase (Plasmodium falciparum (isolate CDC / Honduras)) (UniProt Q27743); assay: PfLDH activity inhibition – cell lysate, 3D7 strain, counter-screen for P. falciparum growth inhibition project (AID 2304);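 note: 0% = vehicle and 100% = reference inhibitor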; details: P. falciparum 3D7 crude extract, LDH APAD/NBT absorbance; at 2 µM; active compounds read high
Chain of L-lactate dehydrogenase (Plasmodium falciparum (isolate CDC / Honduras)) (Q27743 whole entry, looked up): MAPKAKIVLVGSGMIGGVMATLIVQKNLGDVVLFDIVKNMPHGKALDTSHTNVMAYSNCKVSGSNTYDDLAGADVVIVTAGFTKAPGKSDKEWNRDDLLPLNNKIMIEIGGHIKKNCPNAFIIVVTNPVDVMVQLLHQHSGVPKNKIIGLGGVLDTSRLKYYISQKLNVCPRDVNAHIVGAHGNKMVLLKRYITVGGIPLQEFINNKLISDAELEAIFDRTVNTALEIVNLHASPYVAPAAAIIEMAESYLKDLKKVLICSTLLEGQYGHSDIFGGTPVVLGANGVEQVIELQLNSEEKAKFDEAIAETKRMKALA

[4] = inhibition of 3D7 malaria parasite growth – strain 3D7 (AID 2306);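 note: 0% = DMSO wells and 100% = chloroquine plus artemisinin control wells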; details: P. falciparum 3D7 erythrocytic growth, LDH absorbance, 72 h; at 2 µM; active compounds read high
[5] = biological target: Calcium-dependent protein kinase 1 (Plasmodium falciparum (isolate 3D7)) (UniProt P62344); assay: PfCDPK1 kinase inhibitors, biochemical, TCAMS library (AID 1159585; cut-off not given, nearly all actives have IC50 up to about 0.98 µM;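 note: inhibitors leave more ATP so luminescence rises with inhibition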); details: recombinant PfCDPK1, Kinase-Glo ATP depletion luminescence
Chain of Calcium-dependent protein kinase 1 (Plasmodium falciparum (isolate 3D7)) (P62344 whole entry, looked up): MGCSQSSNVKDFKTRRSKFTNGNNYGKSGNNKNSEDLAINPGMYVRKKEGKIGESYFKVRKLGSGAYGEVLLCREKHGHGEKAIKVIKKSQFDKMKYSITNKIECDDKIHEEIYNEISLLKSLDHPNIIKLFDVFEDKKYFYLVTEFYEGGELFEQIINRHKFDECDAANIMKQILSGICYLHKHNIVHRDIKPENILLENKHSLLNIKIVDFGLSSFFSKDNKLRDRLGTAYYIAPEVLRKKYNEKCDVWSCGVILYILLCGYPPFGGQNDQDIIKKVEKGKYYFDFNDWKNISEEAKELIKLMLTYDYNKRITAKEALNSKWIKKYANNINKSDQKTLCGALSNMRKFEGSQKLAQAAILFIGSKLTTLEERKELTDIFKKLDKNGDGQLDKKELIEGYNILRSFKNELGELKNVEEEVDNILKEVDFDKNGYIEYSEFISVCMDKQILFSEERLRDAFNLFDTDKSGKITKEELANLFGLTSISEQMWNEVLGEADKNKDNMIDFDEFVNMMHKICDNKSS

[6] = biological target: Plasmodium falciparum protein kinase 6 (PK6, PF3D7_1337100) (UniProt Q8IDW1); assay: PfPK6 kinase inhibitors, biochemical, TCAMS library (AID 1159586); details: recombinant PfPK6, Kinase-Glo ATP depletion luminescence
Chain of Plasmodium falciparum protein kinase 6 (PK6, PF3D7_1337100) (Q8IDW1 1-305): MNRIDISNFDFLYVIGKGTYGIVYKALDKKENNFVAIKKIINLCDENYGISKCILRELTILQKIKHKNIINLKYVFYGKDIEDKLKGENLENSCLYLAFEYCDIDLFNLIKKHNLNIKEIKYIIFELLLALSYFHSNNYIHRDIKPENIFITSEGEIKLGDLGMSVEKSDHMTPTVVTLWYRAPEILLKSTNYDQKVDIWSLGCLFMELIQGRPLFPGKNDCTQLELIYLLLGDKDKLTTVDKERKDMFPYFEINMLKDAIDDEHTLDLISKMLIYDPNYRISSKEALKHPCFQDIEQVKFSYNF

[7] = biological target: Protein kinase 7 (PK7), Plasmodium falciparum 3D7 (PF3D7_0213400) (UniProt Q7YTF7); assay: inhibition of Plasmodium PK7 catalytic activity – biochemical, TCAMS antimalarial set, Kinase-Glo luminescence (AID 1159587); details: recombinant PfPK7, Kinase-Glo ATP depletion luminescence
Chain of Protein kinase 7 (PK7), Plasmodium falciparum 3D7 (PF3D7_0213400) (Q7YTF7 1-343): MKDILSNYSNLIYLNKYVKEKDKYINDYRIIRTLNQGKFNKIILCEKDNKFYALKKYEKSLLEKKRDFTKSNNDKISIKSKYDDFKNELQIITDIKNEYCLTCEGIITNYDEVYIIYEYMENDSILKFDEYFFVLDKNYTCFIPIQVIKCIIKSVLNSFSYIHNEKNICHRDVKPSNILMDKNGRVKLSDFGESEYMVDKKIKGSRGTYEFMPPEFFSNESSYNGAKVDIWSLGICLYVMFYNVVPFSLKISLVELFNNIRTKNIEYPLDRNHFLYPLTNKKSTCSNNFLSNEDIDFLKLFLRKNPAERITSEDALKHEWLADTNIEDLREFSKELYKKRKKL

[8] = biological target: Calcium-dependent protein kinase 4 (Plasmodium falciparum (isolate 3D7)) (UniProt Q8IBS5); assay: PfCDPK4 kinase inhibitors, biochemical, TCAMS library (AID 1159588; cut-off not given, nearly all actives have IC50 up to about 0.91 µM); details: recombinant PfCDPK4, Kinase-Glo ATP depletion luminescence
Chain of Calcium-dependent protein kinase 4 (Plasmodium falciparum (isolate 3D7)) (Q8IBS5 whole entry, looked up): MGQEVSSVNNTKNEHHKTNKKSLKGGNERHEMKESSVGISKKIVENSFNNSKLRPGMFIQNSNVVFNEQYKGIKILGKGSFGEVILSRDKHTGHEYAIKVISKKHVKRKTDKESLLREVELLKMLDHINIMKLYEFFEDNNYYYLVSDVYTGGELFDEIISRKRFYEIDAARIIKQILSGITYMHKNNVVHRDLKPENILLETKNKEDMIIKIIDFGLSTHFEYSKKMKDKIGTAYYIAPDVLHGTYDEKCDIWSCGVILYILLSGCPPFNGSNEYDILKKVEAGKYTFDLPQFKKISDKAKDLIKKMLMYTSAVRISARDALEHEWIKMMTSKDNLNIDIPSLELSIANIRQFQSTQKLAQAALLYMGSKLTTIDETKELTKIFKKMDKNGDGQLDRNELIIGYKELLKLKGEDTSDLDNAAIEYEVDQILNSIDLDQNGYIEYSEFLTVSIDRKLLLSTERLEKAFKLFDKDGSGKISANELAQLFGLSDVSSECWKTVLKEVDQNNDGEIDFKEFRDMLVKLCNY

COc1ccc(S(=O)(=O)NC2CCN(CCNC(=O)Nc3cc(C)nc4ccccc34)C2)cc1 (stereo not given)
active: growth inhibition [4] 88%
inactive: growth inhibition [1] 41% | inhibition [2] -2% | inhibition [3] 1% | outcome [5] | outcome [6] | outcome [7] | outcome [8]

COc1nc2c(CCN3CC[C@@H](NCc4cc(C#N)c5c(c4)CCO5)[C@@H](O)C3)ccnc2cc1F
inactive: growth inhibition [1] 35% | inhibition [2] 21% | inhibition [3] -1% | outcome [5] | outcome [6] | outcome [7] | outcome [8]
active: growth inhibition [4] 92%

CC(C)C[C@H](NC(=O)c1ccc(OCCN2CCOCC2)cc1)C(=O)N[C@H](/C=N/N1CCN(C)C1=O)CCc1ccccc1
inactive: inhibition [2] 3% | inhibition [3] 3% | outcome [5] | outcome [6] | outcome [7] | outcome [8]
active: growth inhibition [1] 65% | growth inhibition [4] 90%

COc1ccc2nccc(N3CCC(NCc4ccc5c(n4)NC(=O)CS5)CC3)c2n1
inactive: inhibition [2] 14% | inhibition [3] 6% | outcome [5] | outcome [6] | outcome [7] | outcome [8]
active: growth inhibition [1] 63% | growth inhibition [4] 100%

CCN(CC)CCc1ccc2c(=O)cc(CCc3cccc(F)c3F)n(CC(=O)N(C)Cc3ccc(-c4ccc(C(F)(F)F)cc4)cc3)c2c1
active: inhibition [2] 98% | growth inhibition [4] 97%
inactive: growth inhibition [1] 45% | inhibition [3] 1% | outcome [5] | outcome [6] | outcome [7] | outcome [8]

CN1CCCC(CN2CCN(Cc3ccc(-c4cccc(-c5nc6ccc(F)cc6[nH]5)c4)cc3)CC2)C1 (stereo not given)
inactive: inhibition [3] -2% | outcome [5] | outcome [6] | outcome [7] | outcome [8]
active: growth inhibition [1] 99% | inhibition [2] 92% | growth inhibition [4] 100%

CN(CCCN(C)c1cc(NC(=O)c2ccc(F)cc2)ccn1)Cc1cccc(F)c1
active: growth inhibition [1] 60% | growth inhibition [4] 83%
inactive: inhibition [2] -5% | inhibition [3] -1% | outcome [5] | outcome [6] | outcome [7] | outcome [8]

COc1ccc(CCNCCCCCCNCCc2ccc(Cl)c(Cl)c2)cc1OC
inactive: growth inhibition [1] 10% | inhibition [3] -1% | outcome [5] | outcome [6] | outcome [7] | outcome [8]
active: inhibition [2] 59% | growth inhibition [4] 101%

CN(CCCCCNC(=O)/C=C/c1ccc(Cl)c(Cl)c1)CCCCc1c[nH]c2ccccc12
inactive: growth inhibition [1] 15% | inhibition [2] 17% | inhibition [3] 2% | outcome [5] | outcome [6] | outcome [7] | outcome [8]
active: growth inhibition [4] 90%

Fc1ccc2[nH]c3c(NCCN4CCCCC4)ncnc3c2c1
inactive: growth inhibition [1] 44% | inhibition [2] 24% | inhibition [3] 0% | outcome [5] | outcome [6] | outcome [7] | outcome [8]
active: growth inhibition [4] 99%

CC1(C)CC(NCCCCCCCOc2ccc(OCc3ccccc3)cc2)CC(C)(C)N1
inactive: inhibition [3] 0% | outcome [5] | outcome [6] | outcome [7] | outcome [8]
active: growth inhibition [1] 73% | inhibition [2] 99% | growth inhibition [4] 100%

Cc1ccc2nc(C)n(C3CCN(C(=O)C4(c5ccccc5)CC4)CC3)c2c1
inactive: inhibition [2] 8% | inhibition [3] 7% | outcome [5] | outcome [6] | outcome [7] | outcome [8]
active: growth inhibition [1] 83% | growth inhibition [4] 100%

Cc1noc(C)c1-c1cccc(CNCc2ccc(-c3cccc(-c4nc5c(C)cccc5[nH]4)c3)cc2)c1
active: growth inhibition [1] 94% | growth inhibition [4] 101%
inactive: inhibition [2] 24% | inhibition [3] 7% | outcome [5] | outcome [6] | outcome [7] | outcome [8]

CN(C)CCCNCc1cn(S(=O)(=O)c2ccccc2Cl)c2ccccc12
active: growth inhibition [1] 71% | growth inhibition [4] 92%
inactive: inhibition [2] 20% | inhibition [3] -6% | outcome [5] | outcome [6] | outcome [7] | outcome [8]

COc1ccc(-c2cccc(NC(=O)c3cccc(C#N)c3)c2)cc1CN(C)CCN(C)C
active: growth inhibition [4] 99%
inactive: growth inhibition [1] 21% | inhibition [2] -5% | inhibition [3] 3% | outcome [5] | outcome [6] | outcome [7] | outcome [8]

CCCCCCCCNCCCSCCCNCCCCCCCC
active: inhibition [2] 63% | growth inhibition [4] 97%
inactive: growth inhibition [1] 47% | inhibition [3] -3% | outcome [5] | outcome [6] | outcome [7] | outcome [8]

COc1ccc2nccc([C@@H](O)CN3CCC(NCc4ccc5c(c4)NC(=O)CS5)CC3)c2c1
active: growth inhibition [4] 102%
inactive: growth inhibition [1] 36% | inhibition [2] -4% | inhibition [3] -1% | outcome [5] | outcome [6] | outcome [7] | outcome [8]

Cn1c(Cc2ccccc2)nnc1Sc1ccc(C#N)c([N+](=O)[O-])c1
active: growth inhibition [4] 93%
inactive: growth inhibition [1] 29% | inhibition [2] -5% | inhibition [3] -5% | outcome [5] | outcome [6] | outcome [7] | outcome [8]

Cc1cccc2[nH]c(-c3ccc(-c4ccc(CNCc5ccccc5)cc4)cc3)nc12
inactive: inhibition [2] 5% | inhibition [3] -2% | outcome [5] | outcome [6] | outcome [7] | outcome [8]
active: growth inhibition [1] 90% | growth inhibition [4] 99%

CCC(CC)C(CC(=O)NC(C)(C)CCc1ccccc1OC)Nc1ccc(C#N)c2ccccc12 (stereo not given)
active: growth inhibition [1] 91% | growth inhibition [4] 93%
inactive: inhibition [2] 9% | inhibition [3] -1% | outcome [5] | outcome [6] | outcome [7] | outcome [8]

O=C(Nc1nc(-c2ccccn2)cc2ccccc12)c1cccc(Cl)c1
active: growth inhibition [1] 72% | inhibition [2] 59% | growth inhibition [4] 96%
inactive: inhibition [3] -3% | outcome [5] | outcome [6] | outcome [7] | outcome [8]

Cc1ccc(NC(=O)c2ccc3ncccc3c2)cc1OC1CCN(Cc2ccsc2)CC1
inactive: growth inhibition [1] 29% | inhibition [2] 21% | inhibition [3] -2% | outcome [5] | outcome [6] | outcome [7] | outcome [8]
active: growth inhibition [4] 93%

COc1cccc(CN2CCCC(OC(c3ccc(F)cc3)c3ccc(F)cc3)C2)c1O (stereo not given)
inactive: inhibition [2] 8% | inhibition [3] 5% | outcome [5] | outcome [6] | outcome [7] | outcome [8]
active: growth inhibition [1] 95% | growth inhibition [4] 95%

COc1ccc(CNCc2ccsc2)cc1-c1ccc(OC)c(S(=O)(=O)NCCN2CCCC2)c1
inactive: inhibition [2] 18% | inhibition [3] 0% | outcome [5] | outcome [6] | outcome [7] | outcome [8]
active: growth inhibition [1] 62% | growth inhibition [4] 97%

CC(=O)Nc1ccc(C(=O)Nc2cccc(-c3ccc(-c4nc5ccc(C(F)(F)F)cc5[nH]4)cc3)c2)cn1
active: growth inhibition [1] 100% | growth inhibition [4] 101%
inactive: inhibition [2] 46% | inhibition [3] -3% | outcome [5] | outcome [6] | outcome [7] | outcome [8]

O=C(/C=C/c1ccccc1F)NC1CCC(CCN2CCc3ccc(-c4cccnc4)cc3CC2)CC1 (stereo not given)
active: growth inhibition [4] 92%
inactive: growth inhibition [1] 5% | inhibition [2] 34% | inhibition [3] -4% | outcome [5] | outcome [6] | outcome [7] | outcome [8]

Oc1ccc2[nH]c(-c3cccc(F)c3)nc2c1CN1CCCC1
active: growth inhibition [4] 100%
inactive: growth inhibition [1] 47% | inhibition [2] 0% | inhibition [3] 5% | outcome [5] | outcome [6] | outcome [7] | outcome [8]

CC(C)(C)OC(=O)[C@H](CC(N)=O)NC(=O)c1ccc(-c2ccc(-c3nc4ccc(C(F)(F)F)cc4[nH]3)s2)cc1
inactive: inhibition [3] -2% | outcome [5] | outcome [6] | outcome [7] | outcome [8]
active: growth inhibition [1] 88% | inhibition [2] 62% | growth inhibition [4] 94%

COc1cc(N(Cc2ccc(F)cc2)C(=O)c2ccc(-c3ccccc3)cc2)ccc1OCCN1CCCC1
active: growth inhibition [4] 93%
inactive: growth inhibition [1] 4% | inhibition [2] 11% | inhibition [3] -4% | outcome [5] | outcome [6] | outcome [7] | outcome [8]

CCN(CC)CCCNC(=O)/C(=C/C=C/c1cc2cc(Cl)c(Cl)cc2[nH]1)OC
active: growth inhibition [4] 84%
inactive: growth inhibition [1] 21% | inhibition [2] 38% | inhibition [3] -2% | outcome [5] | outcome [6] | outcome [7] | outcome [8]

N#Cc1ccc(N2CCN(Cc3cccc(-c4cccc(-c5nc6ccc(F)cc6[nH]5)c4)c3)CC2)nc1
inactive: inhibition [2] 26% | inhibition [3] 3% | outcome [5] | outcome [6] | outcome [7] | outcome [8]
active: growth inhibition [1] 52% | growth inhibition [4] 90%

Cc1cc(N[C@@H](Cc2ccccc2)C(=O)NC2CCCC2)nc(NCc2ccccc2C)n1
inactive: growth inhibition [1] 20% | inhibition [2] 2% | inhibition [3] 3% | outcome [5] | outcome [6] | outcome [7] | outcome [8]
active: growth inhibition [4] 91%

COc1cccc(CCN(Cc2ccccc2-c2ccc(CNC3CC(C)(C)NC(C)(C)C3)cc2)C(=O)NC2CCCCC2)c1
inactive: inhibition [3] -1% | outcome [5] | outcome [6] | outcome [7] | outcome [8]
active: growth inhibition [1] 99% | inhibition [2] 97% | growth inhibition [4] 103%

CS(=O)(=O)CCN(CCS(C)(=O)=O)Cc1ccc(-c2ccc3ncnc(Nc4ccc(OCc5cccc(F)c5)c(Cl)c4)c3c2)o1
active: growth inhibition [4] 90%
inactive: growth inhibition [1] 27% | inhibition [2] -2% | inhibition [3] -3% | outcome [5] | outcome [6] | outcome [7] | outcome [8]

CCNc1cc(C(=O)N[C@@H](Cc2ccccc2)[C@H](O)CNCCc2cccc3ccccc23)cc(N2CCCC2=O)c1
inactive: growth inhibition [1] 39% | inhibition [2] 12% | inhibition [3] 3% | outcome [5] | outcome [6] | outcome [7] | outcome [8]
active: growth inhibition [4] 86%

CCC(=O)N[C@@H]1CN[C@@H](C#Cc2cc3c(Nc4ccc(OCc5cccc(F)c5)c(Cl)c4)ncnc3s2)C1
inactive: growth inhibition [1] -5% | inhibition [2] 46% | inhibition [3] -3% | outcome [5] | outcome [6] | outcome [7] | outcome [8]
active: growth inhibition [4] 82%

N#Cc1cccc(NC(=O)Nc2cccc(-c3ccc(-c4nc5ccc(C(F)(F)F)cc5[nH]4)cc3)c2)c1
active: growth inhibition [1] 99% | inhibition [2] 54% | growth inhibition [4] 102%
inactive: inhibition [3] -8% | outcome [5] | outcome [6] | outcome [7] | outcome [8]

Cc1cc(N2CCCC2)nc(/N=C(\N)Nc2cccc(C(F)(F)F)c2)n1
inactive: inhibition [2] 33% | inhibition [3] 1% | outcome [5] | outcome [6] | outcome [7] | outcome [8]
active: growth inhibition [1] 100% | growth inhibition [4] 101%

CC(CN1CCN(C)CC1)C(=O)Nc1ccc(-c2csc(-c3nc4ccccc4[nH]3)c2)cc1 (stereo not given)
active: growth inhibition [4] 93%
inactive: growth inhibition [1] 26% | inhibition [2] 15% | inhibition [3] -4% | outcome [5] | outcome [6] | outcome [7] | outcome [8]

Nc1ncc(-c2cccc(CCN3CCOCC3)c2)cc1-c1nc2ccc(Br)cc2[nH]1
active: growth inhibition [1] 98% | inhibition [2] 60% | growth inhibition [4] 101%
inactive: inhibition [3] 4% | outcome [5] | outcome [6] | outcome [7] | outcome [8]
